Hits are enriched below; roughly 4.8% of the tested compounds scored in any of these assays.
TIM10 inh: growth inhibitors of isogenic TIM10 control yeast, primary screen, counter-screen for tim10-1 yeast inhibitor project, luminescence, uHTS. S. cerevisiae TIM10 strain growth, BacTiter-Glo luminescence, 24 h. inhibition, % at 10 µM. hit rate 1.4% among 330,000. AID 463195, 2010;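 active means inhibition of 40% or more at the single tested concentration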;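 further: wild-type TIM10 isogenic control strain grown at permissive 25 °C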
tim10-1 inh: growth inhibitors of tim10-1 mutant yeast, primary screen, luminescence, uHTS. S. cerevisiae tim10-1 ts strain growth, BacTiter-Glo, 24 h. inhibition, % at 20 µM. AID 463190, 2010. hit rate 2.2% among 330,000;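 active means inhibition of at least 40%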;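 further: mutant grown at 25 °C; 0% = DMSO wells with yeast and 100% = wells holding no yeast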
PfHsp90 yeast 2: growth inhibition of PfHsp90-expressing yeast, primary screen, antimalarial PfHsp90 inhibitor project, S. cerevisiae, BacTiter-Glo luminescence, single point, set 2 | BacTiter-Glo ATP, 48 h; yeast lacking PDR1 and PDR3 efflux regulators | hit rate 0.32% among 310,000 | inhibition, % at 9.4 µM;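 active means every replicate shows inhibition above about 80%, whatever the replicate mean, limit read from the data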;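 further: 0% = DMSO neutral controls and 100% = 20 µM radicicol positive controls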
SKKanGAS inh: S. pyogenes SKKanGAS growth inhibitors in kanamycin, primary screen, streptokinase expression inhibitor project, SKKanGAS strain, BacTiter-Glo luminescence | 6 h | inhibition, % at 7.5 µM | hit rate 1.3% among 300,000 | AID 1662, 2009;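 active means mean replicate score, as percent of positive control median, at least 50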;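 further: strain carries kanamycin resistance gene driven by streptokinase promoter and grows in 40 µg/ml kanamycin; loss of luminescence reflects streptokinase promoter inhibition or plain growth inhibition; 0% = median of DMSO wells and 100% = positive control at its reference dose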
tim23-1 inh: growth inhibitors of tim23-1 mutant yeast, primary screen, luminescence, uHTS | S. cerevisiae tim23-1 growth, BacTiter-Glo luminescence, 24 h | inhibition, % at 20 µM | hit rate 1.3% among 330,000;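 active means growth inhibition of the mutant yeast at or above 50%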;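 further: temperature-sensitive mutant grown at 25 °C; plate controls were DMSO-treated mutant yeast for no effect and medium wells lacking yeast for full effect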
NALP1 yeast inh: NALP1 inflammasome inhibitors in reconstituted yeast, colorimetric, S. cerevisiae, triplicate retest; S. cerevisiae NALP1/ASC/caspase-1 growth, X-gal OD620, 72 h; inhibition, % at 10 µM; hit rate 0.61% among 280,000; AID 2071, 2009; in the data active means inhibition mostly above about 24%, no sharp cut-off; inactive means mostly below about 32%
* marks the source's active call; other numbers are inactive results; ? = inconclusive; . = no result shown.

SMILES	TIM10 inh	tim10-1 inh	PfHsp90 yeast 2	SKKanGAS inh	tim23-1 inh	NALP1 yeast inh
CCCC1(C(=O)OCC)NC(c2cc(OC)c(OC)c(OC)c2)C2C(=O)N(CC)C(=O)C21 (stereo not drawn)	7	-8	-11	-7	11	6
CC(/C=N/NC(=O)c1ccc(Br)cc1)=C\c1ccccc1	0	11	-2	-7	24	36*
COC(=O)CSc1nnc(CNS(=O)(=O)c2ccc(C)cc2)n1C	6	0	23	-3	4	36*
COc1ccc(Cl)cc1C(=O)NNC(=S)NC(=O)c1cc(-c2ccccc2)nc2ccccc12	16	9	-9	80*	11	18
COc1cc(/C=C2/SC(=S)N(Cc3ccccc3)C2=O)ccc1O	16	-1	-1	66*	42	10
Cc1ccc(CNC(=O)Nc2cccc(C)c2)cc1	18	4	-21	-14	2	6
N/C(=N\OC(=O)c1ccco1)c1cccnc1	-7	-8	5	-17	8	-4
O=C(NN1C(=O)/C(=C/c2cccs2)SC1=S)c1ccccc1	-24	-21	-49	3	6	31
COc1ccc(Nc2nc(-c3ccncc3)nc3ccccc23)cc1	26	26	-23	15	29	37*
CCC(=O)NC(c1ccc(OC)c(OC)c1)c1cc(Cl)c2cccnc2c1O (stereo not drawn)	.	.	-35	56*	.	3
CCCCn1c(SCC(=O)NC2CCS(=O)(=O)C2)nnc1-c1ccc(OC)cc1 (stereo not drawn)	2	-8	4	-3	-10	.
CC1(C(=O)OCC(=O)Nc2nnc(-c3ccccc3)o2)CC1(Cl)Cl (stereo not drawn)	-2	-8	-7	73*	7	.
CCn1c(NCc2ccco2)nc2ccccc21	-4	16	-10	11	7	24*
COc1ccc(O)c(C(=O)CC(=O)c2ccccc2C)c1	5	-44	-15	60*	22	10
Cc1ccc(C2=NC(C)(C)N=C2SCC(=O)Nc2ccc(Cl)cc2)cc1	23	39	134*	3	20	9
O=C(NNC(=O)c1cc(-c2ccccc2)nc2ccccc12)Nc1cccc(Cl)c1	8	20	-23	?	22	3
COc1ccc(-c2cc(C(=O)Nc3cccnc3)no2)cc1OC	1	18	0	-4	25	16
Fc1ccccc1NC(=S)NCc1ccc2c(c1)OCO2	8	26	-4	7	25	26
CCN(CC)CCN(C(=O)CCS(=O)(=O)c1ccccc1)c1nc2c(C)cc(C)cc2s1	28	38	-2	?	39	34
O=C(CCC(=O)c1ccc[nH]1)c1ccc(Cl)cc1	-4	4	.	9	-1	27*
COc1ccc(-c2noc(CCCC(=O)O)n2)cc1	-1	3	-3	7	0	5
Cc1ccc(C2=N/C(=C\c3cccs3)C(=O)N2Nc2ccccc2)cc1	16	29	-47	1	40	13
Cc1nc2c(=O)n(C)c(=O)n(C)c2nc1Cl	.	.	18	-8	.	94*
COc1cccc(NS(=O)(=O)c2ccc(S(=O)(=O)N3CCOCC3)cc2)c1	-17	-3	-1	6	-1	12
COc1ccc(Cl)cc1C(=O)Nc1cccnc1	0	-1	-8	2	-4	23
SMILES	TIM10 inh	tim10-1 inh	PfHsp90 yeast 2	SKKanGAS inh	tim23-1 inh	NALP1 yeast inh
O=C(Nc1ccccc1F)C(=Cc1sc(N2CCOCC2)nc1-c1ccccc1)C(=O)Nc1ccccc1F	11	16	-14	4	10	24
CCC(C)Sc1ccc(-c2nc3ccc(C)cn3c2NCc2ccccc2)cc1OC (stereo not drawn)	37	36	-14	53*	50	.
CC(C)(C)c1ccc(-c2noc(-c3ccc4c(c3)CCO4)n2)cc1	16	35	9	82*	5	.
COc1ccc(Cc2ccccc2C(=O)O)cc1	.	.	-23	.	.	.
NS(=O)(=O)c1ccc(CNS(=O)(=O)c2ccc3c(c2)OCCO3)cc1	6	-7	-9	-3	2	16
COc1ccc(C(=O)NCC(=O)NCC2(N(C)C)CCCCC2)cc1OC	8	5	13	4	-10	2
Cc1ccc(CNC(=O)Nc2ccc3c(c2)N(C)C(=O)CS3)cc1	-7	9	-12	6	-4	31*
COc1ccc(N2C(=S)N=C(Nc3cccc(C)c3)C23CCCCC3)cc1	-4	19	-4	-3	10	21
Cc1c(-c2ccccc2)c(=O)oc2ccc(O)cc12	-26	19	-19	-4	21	4
Cc1nc(-c2ccc3c(c2)OCO3)cs1	-1	-8	.	-7	8	15
O=C(O)CNc1nc(-c2ccccc2)nc2ccccc12	-11	-22	-1	23	-1	42
CC1=CCC(C(=O)N/N=C/c2cccs2)C(c2ccc(F)cc2)C1 (stereo not drawn)	25	27	-3	1	26	10
CCC(=O)O[C@@H]1CC(=O)O[C@H](C)CC=CC=C[C@@H](O)[C@H](C)C[C@H](CC=O)[C@H](O[C@H]2O[C@H](C)[C@@H](O[C@H]3C[C@@](C)(O)[C@@H](OC(=O)CC)[C@H](C)O3)[C@H](N(C)C)[C@H]2O)[C@H]1OC	.	.	.	110*	.	-1
CCc1c(C2(O)CCCCC2)[nH]c2c(C(=O)OC)cc(Cl)cc12	.	.	-15	100*	.	7
Cc1cc(-c2csc3nc[nH]c(=S)c23)cc(C)c1C	26	39	-32	92*	27	2
Cc1ccc(/C=[N+](/C)[O-])cc1	-6	7	5	7	7	10
CCCSc1nsc(NC(=O)CC)n1	6	0	10	6	10	25
COc1ccc(C(=O)NC(=S)NNC(=O)c2ccccc2O)cc1	-4	7	11	102*	11	9
Oc1c(C=Nc2cccc3cccnc23)sc2ccccc12	15	33	.	94*	16	14

High-throughput results deposited in PubChem by several laboratories.
